Several values for one entry are separate records, joined by “and”; a condition that tells them apart may be missing. Identical values can stand only once. Inconclusive results are not listed. Activity calls are given as the source filed them.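 How the source made its calls, unless noted: active means normalized viability below 100% at a tested concentration; inactive means the rest.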
What was measured:
[1] = viability loss in pontine glioma line – cell-based, SU-DIPG-XVII, MIPE5.0, CellTiter-Glo, qHTS, dose response (AID 1347060; cut-off not given, nearly all actives have AC50 up to about 26 µM;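 on AC50: cells exposed to compound for 48 hours before viability readout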); conditions: CellTiter-Glo ATP luminescence
[2] = viability loss in pontine glioma line – cell-based, SU-DIPG-XIII, MIPE4.0, CellTiter-Glo, qHTS, dose response (AID 1347061; cut-off not given, nearly all actives have AC50 up to about 37 µM;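 further: cells exposed to compound for 48 hours before readout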); conditions: CellTiter-Glo ATP luminescence
[3] = viability loss in pontine glioma line – cell-based, JHH-DIPG-1, MIPE4.0, CellTiter-Glo, qHTS, dose response (AID 1347062; cut-off not given, nearly all actives have AC50 up to about 27 µM;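 on AC50: cells exposed to compound for two days before readout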); conditions: JHH-DIPG-1 viability, CellTiter-Glo ATP luminescence
[4] = viability loss in pontine glioma line – cell-based, SU-DIPG-IV, MIPE4.0, CellTiter-Glo, qHTS, dose response (AID 1347063; cut-off not given, nearly all actives have AC50 up to about 30 µM;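 further: compound exposure lasted 48 hours before the viability readout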); conditions: CellTiter-Glo ATP luminescence
[5] = viability loss in pontine glioma line – cell-based, SU-DIPG-XIII, MIPE5.0, CellTiter-Glo, qHTS, dose response (AID 1347064; cut-off not given, nearly all actives have AC50 up to about 23 µM;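 on AC50: cells exposed to compound for 48 hours before the viability read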); conditions: CellTiter-Glo ATP luminescence
[6] = viability loss in pontine glioma line – cell-based, SU-DIPG-XXV, MIPE5.0, CellTiter-Glo, qHTS, dose response (AID 1347065; cut-off not given, nearly all actives have AC50 up to about 26 µM;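 further: cells exposed to compound for 48 hours before ATP readout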); conditions: CellTiter-Glo ATP luminescence
[7] = JHH-DIPG-1 glioma cell viability, MIPE5.0 library, CellTiter-Glo luminescence, qHTS (AID 1347067; cut-off not given, nearly all actives have AC50 up to about 26 µM;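 further: cells exposed to compound for 48 hours before readout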); conditions: JHH-DIPG-1 glioma viability, CellTiter-Glo ATP luminescence
[8] = growth inhibition of DIPG cells – cell-based, MIPE4.0 library, CellTiter-Glo luminescence, qHTS (AID 1347066; cut-off not given, nearly all actives have AC50 up to about 30 µM;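 further: cells exposed to compound for 48 hours before readout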); conditions: SU-DIPG-VI viability, CellTiter-Glo ATP luminescence
[9] = growth inhibition of DIPG cells – cell-based, MIPE5.0 library, qHTS (AID 1347068; cut-off not given, nearly all actives have IC50 up to about 30 µM;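 on IC50: cells exposed to compound for 48 hours before viability readout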); conditions: SU-DIPG-XXV viability
[10] = drug combination growth inhibition, ovarian cancer – cell-based, oncology-focused library, rucaparib conditional, profiling panel (AID 1508598); conditions: patient-derived ovarian cancer cells, CellTiter-Glo viability, 144 h, stronger effect = lower value
[11] = viability loss with induced miR-34 in A549 – imaging, A549 dox-inducible miR-34, nuclei and caspase counts, primary screen (AID 1347080;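 active means compounds whose cell count with miR-34 switched on is under 0.7 times the count with it off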); conditions: A549 miR-34 inducible, Hoechst nuclei count, 48 h
[12] = MELAS cybrid and Rieske KO viability enhancers – cell-based, MELAS cybrids, Rieske KO mouse fibroblasts, CellTiter-Glo, primary screen (AID 1508586;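 active means mean z-score across replicates of 1.96 or higher in either the MELAS or the Rieske mutant cell line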;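 further: z relative to plate mean and SD of compound and empty wells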); conditions: low glucose
[13] = compounds altering HSF1 focus formation in cells – imaging, Selleck Cancer Library (AID 1347162; in the data active means plate-normalised HSF1 focus index below about 0.46); conditions: human cells, HSF1 nuclear foci imaging, at 10 µM; SSMD: measured here: HSF1 foci SSMD mean; cell count: measured here: cell number; plate-normalised HSF1 focus index: stronger effect = lower value
[14] = at 0.000305 µM, OCI-C5x cells, with rucaparib 10 µM, 100% = cells with rucaparib alone
[15] = at 0.000305 µM, OCI-C5x cells, without rucaparib
[16] = at 0.000305 µM, OCI-P5x cells, with rucaparib 20 µM, 100% = cells with rucaparib alone
[17] = at 0.000305 µM, OCI-P5x cells, without rucaparib
[18] = at 0.00122 µM, OCI-C5x cells, with rucaparib 10 µM, 100% = cells with rucaparib alone
[19] = at 0.00122 µM, OCI-C5x cells, without rucaparib
[20] = at 0.00122 µM, OCI-P5x cells, with rucaparib 20 µM, 100% = cells with rucaparib alone
[21] = at 0.00122 µM, OCI-P5x cells, without rucaparib
[22] = at 0.00488 µM, OCI-C5x cells, with rucaparib 10 µM, 100% = cells with rucaparib alone
[23] = at 0.00488 µM, OCI-C5x cells, without rucaparib
[24] = at 0.00488 µM, OCI-P5x cells, with rucaparib 20 µM, 100% = cells with rucaparib alone
[25] = at 0.00488 µM, OCI-P5x cells, without rucaparib
[26] = at 0.0195 µM, OCI-C5x cells, with rucaparib 10 µM, 100% = cells with rucaparib alone
[27] = at 0.0195 µM, OCI-C5x cells, without rucaparib
[28] = at 0.0195 µM, OCI-P5x cells, with rucaparib 20 µM, 100% = cells with rucaparib alone
[29] = at 0.0195 µM, OCI-P5x cells, without rucaparib
[30] = at 0.0781 µM, OCI-C5x cells, with rucaparib 10 µM, 100% = cells with rucaparib alone
[31] = at 0.0781 µM, OCI-C5x cells, without rucaparib
[32] = at 0.0781 µM, OCI-P5x cells, with rucaparib 20 µM, 100% = cells with rucaparib alone
[33] = at 0.0781 µM, OCI-P5x cells, without rucaparib
[34] = at 0.313 µM, OCI-C5x cells, with rucaparib 10 µM, 100% = cells with rucaparib alone
[35] = at 0.313 µM, OCI-C5x cells, without rucaparib
[36] = at 0.313 µM, OCI-P5x cells, with rucaparib 20 µM, 100% = cells with rucaparib alone
[37] = at 0.313 µM, OCI-P5x cells, without rucaparib
[38] = at 1.25 µM, OCI-C5x cells, with rucaparib 10 µM, 100% = cells with rucaparib alone
[39] = at 1.25 µM, OCI-C5x cells, without rucaparib
[40] = at 1.25 µM, OCI-P5x cells, with rucaparib 20 µM, 100% = cells with rucaparib alone
[41] = at 1.25 µM, OCI-P5x cells, without rucaparib
[42] = at 5 µM, OCI-C5x cells, with rucaparib 10 µM, 100% = cells with rucaparib alone
[43] = at 5 µM, OCI-C5x cells, without rucaparib
[44] = at 5 µM, OCI-P5x cells, with rucaparib 20 µM, 100% = cells with rucaparib alone
[45] = at 5 µM, OCI-P5x cells, without rucaparib
[46] = stronger effect = lower value, cell number ratio, induced over uninduced
[47] = measured here: relative caspase fold change +Dox/-Dox
[48] = measured here: total cells with miR-34 induction, stronger effect = lower value
[49] = measured here: total cells without miR-34 induction
[50] = MELAS cybrid survival, CellTiter-Glo 48 h, stronger effect = higher value
[51] = Rieske KO mouse fibroblast survival, CellTiter-Glo 72 h

CC[C@H]1OC(=O)[C@H](C)C(=O)[C@H](C)[C@@H](O[C@H]2O[C@H](C)C[C@H](N(C)C)[C@H]2O)[C@](C)(OC)C[C@@H](C)C(=O)[C@H](C)[C@H]2N(CCCCn3cnc(-c4cccnc4)c3)C(=O)O[C@]12C
inactive: outcome [2] | outcome [3] | outcome [4] | outcome [5] | outcome [6] | outcome [7]
active: AC50 [1] 26.3 µM

Cc1cc(Nc2cc(N3CCN(C)CC3)nc(/C=C/c3ccccc3)n2)n[nH]1
active: AC50 [1] 1.05 µM | AC50 [2] 12.1 µM | AC50 [3] 27 µM | AC50 [4] 13.6 µM | AC50 [5] 2.09 µM | AC50 [6] 1.05 µM | AC50 [8] 13.6 µM | AC50 [7] 4.68 µM | IC50 [9] 2.63 µM | viability [10, 17] 97.8% | viability [10, 31] 95.9% | viability [10, 36] 87.9% | viability [10, 37] 93.6% | viability [10, 38] 90.9% | viability [10, 39] 93.3% | viability [10, 40] 74% | viability [10, 41] 56.9% | viability [10, 42] 95.4% | viability [10, 43] 54.2% | viability [10, 44] 3.53% | viability [10, 45] 6.43%
inactive: viability [10, 14] 120% | viability [10, 15] 103% | viability [10, 16] 101% | viability [10, 18] 106% | viability [10, 19] 107% | viability [10, 20] 110% | viability [10, 21] 108% | viability [10, 22] 113% | viability [10, 23] 104% | viability [10, 24] 118% | viability [10, 25] 114% | viability [10, 26] 115% | viability [10, 27] 116% | viability [10, 28] 109% | viability [10, 29] 107% | viability [10, 30] 110% | viability [10, 32] 103% | viability [10, 33] 107% | viability [10, 34] 110% | viability [10, 35] 112%

CC(=O)O[C@H]1C[C@@H]2CC[C@@H]3[C@H](CC[C@@]4(C)[C@H]3C[C@H]([N+]3(C)CCCCC3)[C@@H]4OC(C)=O)[C@@]2(C)C[C@@H]1[N+]1(C)CCCCC1
0.886 and 0.709 and 0.967: fold change [11, 47]
9560 and 9410 and 11300: cell count [11, 49]
inactive: outcome [1] | outcome [2] | outcome [3] | outcome [4] | outcome [5] | outcome [6] | outcome [8] | outcome [9] | fold change [11, 46] 1.08 and 0.979 and 0.882 | z-score [12, 50] -0.0905 and -0.925
10300 and 9210 and 9980: cell count [11, 48]
-1.19 and -0.284: z-score [12, 51]

Cc1ccc(C(N)=O)cc1Nc1nccc(-c2cn(C(C)C)c3cnccc23)n1
active: AC50 [1] 9.34 µM | AC50 [2] 18.7 µM | AC50 [3] 9.35 µM | AC50 [4] 8.33 µM | AC50 [5] 11.8 µM | AC50 [6] 7.42 µM | AC50 [8] 13.2 µM | IC50 [9] 11.8 µM

CCOc1ccn(-c2ccc(F)cc2)c(=O)c1C(=O)Nc1ccc(Oc2ccnc(N)c2Cl)c(F)c1
active: AC50 [4] 18.7 µM | AC50 [6] 11.8 µM | viability [10, 20] 99.9% | viability [10, 36] 91.8% | viability [10, 40] 88.6% | viability [10, 41] 97.3% | viability [10, 44] 65.2% | viability [10, 45] 96.2%
7130: cell count [13]
2.9: SSMD [13]
inactive: outcome [1] | outcome [2] | outcome [3] | outcome [5] | outcome [8] | outcome [9] | fold change [11, 46] 1.21 | plate-normalised HSF1 focus index [13] 1.11 | z-score [12, 50] -0.348 | viability [10, 14] 118% | viability [10, 15] 124% | viability [10, 16] 109% | viability [10, 17] 129% | viability [10, 18] 125% | viability [10, 19] 134% | viability [10, 21] 120% | viability [10, 22] 113% | viability [10, 23] 120% | viability [10, 24] 103% | viability [10, 25] 117% | viability [10, 26] 116% | viability [10, 27] 118% | viability [10, 28] 101% | viability [10, 29] 114% | viability [10, 30] 110% | viability [10, 31] 138% | viability [10, 32] 107% | viability [10, 33] 116% | viability [10, 34] 129% | viability [10, 35] 128% | viability [10, 37] 106% | viability [10, 38] 135% | viability [10, 39] 120% | viability [10, 42] 133% | viability [10, 43] 135%
-0.0407: z-score [12, 51]
0.507: fold change [11, 47]
5080: cell count [11, 48]
4210: cell count [11, 49]

CCCCCCCCc1ccc(CCC(N)(CO)CO)cc1
inactive: fold change [11, 46] 0.951 and 0.892 | plate-normalised HSF1 focus index [13] 0.589 | z-score [12, 50] -0.312 | viability [10, 14] 106% | viability [10, 15] 117% | viability [10, 16] 107% | viability [10, 17] 111% | viability [10, 18] 110% | viability [10, 19] 112% | viability [10, 22] 101% | viability [10, 23] 122% | viability [10, 25] 103% | viability [10, 26] 111% | viability [10, 27] 120% | viability [10, 29] 106% | viability [10, 30] 102% | viability [10, 31] 106% | viability [10, 34] 112% | viability [10, 35] 108% | viability [10, 36] 108% | viability [10, 37] 113% | viability [10, 38] 103% | viability [10, 39] 121% | viability [10, 43] 129%
-0.433: z-score [12, 51]
0.756 and 0.682: fold change [11, 47]
3980: cell count [13]
active: AC50 [1] 10.5 µM | AC50 [2] 23.5 µM | AC50 [3] 9.35 µM | AC50 [4] 3.72 µM | AC50 [5] 18.6 µM | AC50 [6] 10.5 µM | AC50 [8] 23.5 µM | AC50 [7] 10.5 µM | viability [10, 20] 89.4% | viability [10, 21] 98% | viability [10, 24] 93.5% | viability [10, 28] 92.4% | viability [10, 32] 88.8% | viability [10, 33] 53.5% | viability [10, 40] 64% | viability [10, 41] 50.7% | viability [10, 42] 90.1% | viability [10, 44] 26% | viability [10, 45] 0.383%
5440 and 7580: cell count [11, 48]
5720 and 8490: cell count [11, 49]
-8.05: SSMD [13]
